Test results published in PubChem BioAssay AID651800 (The Scripps Research Institute Molecular Screening Center, 2012).
About 1,300 (0.36%) of roughly 360,000 compounds were called active. The sample as a whole holds a higher share of actives than the screen did. Unmarked numbers belong to inactive results. No stated cut-off is given here; in the data, active means inhibition above about 19%; inactive means the rest.

tested on: T-cell receptor (TCR); test: inhibitors of human TCR-CD3 interaction, primary screen, biochemical, fluorescence, TAMRA-labeled TCR probe (AID 651800); settings: at 9.4 µM, hits give high values;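 further: recombinant mutant TCR 2C K166C tagged with TAMRA read by polarization; 0% = receptor in buffer alone and 100% = receptor with positive control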

SMILES	inhibition
CC(C)[C@H]1COCCS(=O)(=O)N1Cc1ccccc1-c1cccc2c1sc1ccccc12	-8.35%
CCN(C(=O)Nc1cccc2ccccc12)c1ccccc1	66.9% (active)
Cc1ccccc1C(=O)N[C@H](C(=O)N1CCC[C@H]1C(=O)NCc1ccccc1)C(C)C	2.94%
Nc1ccc2nc3c(=O)[nH]c(=S)[nH]c3nc2c1	109% (active)
O=C(NS(=O)(=O)c1cccs1)[C@H]1O[C@@H](n2ccc(=O)[nH]c2=O)[C@H](O)[C@@H]1O	-0.49%
C#CCN([C@@H](C)C(=O)OCC)S(=O)(=O)c1ccc(Br)cc1F	1.93%
COC(=O)C(C(=O)OC)c1ccccc1NS(=O)(=O)c1cccc2ccccc12	6.59%
CN(C)c1ccc(/C=N/NC(=O)C(O)c2ccc(Br)cc2)cc1 (stereo not drawn)	4.89%
O=C(/C=C/c1cn(-c2ccccc2)nc1-c1ccc2c(c1)OCCO2)NCCCN1CCOCC1	-3.23%
Nc1nc(CC(=O)CSc2ccc(Cl)cc2)nc(Nc2ccc(F)cc2)n1	4.84%
COc1cc(C(=O)NCC2(c3ccccc3)CCCC2)ccc1OC(C)C	35.4% (active)
COc1ccc(C(=O)NCC[N+](C)(C)C)cc1	-6.67%
O=C(c1cc(-c2ccco2)nc2ccccc12)N(Cc1nnc(-c2ccc(Cl)cc2)o1)C1CC1	-2.45%
COc1ccc2c(-c3ccccc3)cc(SCC(=O)N(C)C3CCS(=O)(=O)C3)nc2c1 (stereo not drawn)	1.46%
COCCNC(=S)N(C)[C@H]1C[C@H]2c3[nH]c4ccccc4c3CCN2C[C@H]1[C@H](C)O	10.3%
CCN(CC(=O)Nc1ccc2c(c1)OCO2)S(=O)(=O)c1ccccc1	-7.59%
CCOc1cc(/C=N/NC(=O)c2cccc(S(=O)(=O)N3CCOCC3)c2)ccc1OCC(=O)N(C)C	-6.38%
CC(=O)c1c(C)[nH]c(C(=O)COc2ccc3c(C)cc(=O)oc3c2)c1C	-7.65%
CC[C@H](C)[C@H]1CNC(=O)C(=O)N1CC1CCN(CCc2ccc(OC)c(OC)c2)CC1	4.26%
CCOC(=O)/C=C/c1ccccc1O	0.35%
CC(C)C[C@H](NC(=O)CC1CCCC1)C(=O)N1CCC[C@H]1C(=O)NCc1ccccc1	-0.62%
O=C(Cn1cnc2ccccc21)N/N=C/c1ccco1	3.99%
COC(=O)C1=C(C(=O)OC)C2C=C(C(C)C)C1C(=O)C2(C)O (stereo not drawn)	-5.88%
O=C(NNC(=O)c1ccccc1O)c1ccccc1O	40% (active)
Nc1ncnc2c1ncn2[C@@H]1O[C@H](C(=O)N[C@@H](CCc2ccccc2)C(=O)NCC(=O)N2CCOCC2)[C@@H](O)[C@H]1O	10.8%
CC1(C)CC(=O)C=C(NCCN2CCNCC2)C1	5.49%
Cc1cc(C)c(NC(=O)CN2C(=O)NC(Cc3ccccc3)C2=O)c(C)c1 (stereo not drawn)	-1.72%

SMILES	inhibition
O=C(Nc1ccccc1)c1cc2ccccc2[nH]1	-3.23%
COC(=O)[C@]12C[C@H](CC(=O)NCc3ccc(C)o3)C(=O)N(CCC3=CCCCC3)C1=C[C@H](C(C)(C)C)O[C@@H]2C	-1.26%
Cc1ncc(CO)c(/C=N/NC(=O)c2cccc(S(=O)(=O)N3CCCC3)c2)c1O	27.1% (active)
Nc1[nH]c(C(=O)c2ccccc2)c(-c2ccc(Cl)cc2Cl)c1C(=O)c1ccccc1	4.17%
CCOc1ccccc1C(=O)N1CCC[C@@H]1C(=O)N1CCC[C@H]1C(=O)NCc1ccccc1	-2.28%
Cc1noc(C)c1NC(=O)Nc1ccc2c(c1)C(=O)N([C@H](C)CO)C[C@H](C)[C@H](CN(C)Cc1ccncc1)OCCCC[C@@H](C)O2	7.13%
CC(NC(=O)c1ccccc1F)c1cccc2ccccc12 (stereo not drawn)	-0.21%
CCOC(=O)C1=C(C(=O)OCC)C2N(Cc3ccc(C#N)cc3)c3ccccc3[C@@]23C[C@@H](C(=O)OC)N(S(=O)(=O)c2ccc(F)cc2)C3=N1 (stereo partly drawn)	-0.94%
COCCCNC(=O)C[C@H]1C[C@@]2(C(=O)OC)C(=C[C@H](C(C)(C)C)O[C@@H]2C)N(Cc2ccc3c(c2)OCO3)C1=O	3.16%
COc1ccc(NS(=O)(=O)c2cc(NC(=O)c3ccc(S(=O)(=O)N(C)C)cc3)ccc2N2CCOCC2)cc1	1.69%
Cc1ccc(NC(=O)C(=O)NCc2ccc(/C=N/NC(=O)c3c(C)nc4cc(C)ccn34)o2)cc1	5.69%
O=C(O)c1ccc(-n2nc(-c3ccccc3)c3ccccc3c2=O)cc1	-0.55%
COc1ccc(S(=O)(=O)Nc2ccc3c(c2)C(=O)N([C@H](C)CO)C[C@H](C)[C@@H](CN(C)C)OCCCC[C@H](C)O3)cc1	-1.68%
CN(C)[C@@H]1C(=O)C(C(N)=O)=C(O)[C@@]2(O)C(=O)C3=C(O)c4c(O)ccc(Cl)c4[C@@H](O)[C@H]3C[C@@H]12	21.1% (active)
N#Cc1ccc(-c2nc3cc(C#N)c(C#N)cc3nc2-c2ccccc2)cc1C#N	10.9%
CCCCn1c(=S)[nH]c2cc(S(=O)(=O)N3CCCCC3)ccc21	1.03%
Cc1cc(OC(=O)NCCc2ccc(F)cc2)ccc1F	1.4%
COc1cccc(-c2cc(CNC(=O)[C@@H](Cc3ccccc3)NC(=O)[C@H]3O[C@@H](n4cnc(C(N)=O)n4)[C@H](O)[C@@H]3O)no2)c1	0.79%
O=C(NNC1=NCCC1)c1cccc(S(=O)(=O)N2CCCCC2)c1	-7.2%
COc1cccc(NC(=O)N(C)C[C@@H]2OCc3cn(nn3)CCCC(=O)N([C@@H](C)CO)C[C@H]2C)c1	-4.37%
COC(=O)Cc1nnn2c1[C@H](C)[C@H](c1ccccc1Br)OCC2	-3.6%
CC(=N\NC(=O)c1cc(Br)ccc1O)/C(=N/O)C(=O)Nc1ccccc1	35.2% (active)
Cc1ccccc1NCC(=O)N/N=C\c1ccc([N+](=O)[O-])s1	21.7% (active)
C=CCn1c(=O)c(C(=O)Nc2ncccc2O)c(O)c2ccccc21	29.1% (active)
CNS(=O)(=O)c1ccc2c(c1)[nH]c(=S)n2C	45.4% (active)
Cc1scc(C(=O)NNC(=S)NCc2ccccc2)c1C	3.75%
